PLK1 PBD inh – inhibitors of human PLK1 polo-box domain binding; 2.8% of 360,000 active; P53350; Plk1 PBD binding of FITC phosphopeptide, fluorescence polarization; Potency, µM, for the others: max response, negative = inhibition, hits mostly inhibitors; AID 720504; further: series mostly up to about 57 µM; on the % scale 0 is the no-effect control and ±100 the full control effect; nearly all actives have a fitted effect of over 65% in size
BAZ2B block – blocks human BAZ2B. AID 504333. AlphaScreen BAZ2B-H3K14Ac peptide displacement. 4.4% of 360,000 active. Potency, µM (top dose mostly 114 µM), for inactives: at the highest dose activity change, negative = inhibition, usual class: inhibitors; further: on the % scale 0 is the no-effect control and ±100 the full control effect; nearly all actives have a fitted effect of over 60% in size
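AlphaScreen displacement: compounds (up to 110uM) incubated 30 min at room temperature with a preformed 50 nM BAZ2B/50 nM biotinylated H3K14Ac peptide complex in PBS pH 7.4 with Tween-20. Donor and acceptor beads at 10 ug/mL final added, 20 min light-protected before reading.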
G9a block – blocks human histone lysine methyltransferase G9a; AID 504332; 8.8% of 350,000 active; Potency, µM (series often up to 102 µM), for the others: top-dose activity, negative = inhibition, actives largely listed as inhibitors; G9a H3K9 monomethylation, AlphaScreen, 2 h; Q96KQ7; further: on the % scale 0 is the no-effect control and ±100 the full control effect; nearly all actives have a fitted effect of over 75% in size
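Enzyme 20 nM + cpd, 15 min RT; add b-H3K9 pep 500 nM / SAM 20 uM; 2 h RT; anti-H3K9me1 Ab 0.5 ug/mL + SA donor / anti-rabbit acceptor beads 20 ug/mL each, 10 min; AlphaScreen read.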
ALOX12 inh – inhibitors of human 12S-lipoxygenase ALOX12 | P18054 | AID 1671190 | 1.1% of 580,000 active | Potency, µM (top dose mostly 108 µM), for the others: at the top dose activity change, negative = inhibition, usual class: inhibitors | purified 12hLO, xylenol orange hydroperoxide absorbance; further: on the % scale 0 is the no-effect control and ±100 the full control effect
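Hydroperoxide product was detected by ferrous iron/xylenol orange as the 573 to 405 nm absorbance ratio. Arachidonic acid at 40 uM (final) was turned over for 30 min at room temperature by 150 nM human 12hLO, pH 7.0 Hepes buffer, after 15 min compound preincubation.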
JMJD2A Tudor – blocks the human JMJD2A Tudor domain; AlphaScreen JMJD2A-Tudor / H3K4me3 peptide binding; 4.4% of 390,000 active; Potency, µM (top dose mostly 114 µM), inactives show top-dose activity change, negative = inhibition, usual class: inhibitors; further: on the % scale 0 is the no-effect control and ±100 the full control effect; nearly all actives have a fitted effect of over 50% in size
HP1b chromo inh – HP1-beta chromodomain-methylated histone interaction inhibition | P83916 | AlphaScreen HP1-beta / biotin-H3K9me3 peptide binding | Potency, µM (doses to about 114 µM), without a hit: at the top dose activity change, negative = inhibition, actives largely listed as inhibitors | 0.56% of 390,000 active | AID 540317; further: nearly all actives have a fitted effect of over 70% in size
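Compound inhibition of the preformed complex between 50 nM HP1-beta and 50 nM biotinylated H3K9me3 peptide was read by AlphaScreen. Buffer was PBS pH 7.4 with 0.01% Tween-20. Incubations ran 30 min at room temperature, with 10 ug/mL donor/acceptor beads.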
Active calls of the source: *; ? = inconclusive; . = not tested or not shown; ! = not confirmed by another sample; [ ] = another dose, or the depositor's remark. The list is not random: actives were taken first. Their share in the collection is about 9%. The call rests on the fitted dose curve; in most records, active means well fitted curve in the direction sought with a large enough effect; inconclusive means small, poorly fitted or top-dose-only effect, or another doubt; inactive means no such curve, though single readings can be large; an effect the other way counts as inactive or inconclusive. Potency means the concentration at half of the fitted maximal effect.

SMILES	PLK1 PBD inh	BAZ2B block	G9a block	ALOX12 inh	JMJD2A Tudor	HP1b chromo inh
C=CCC1CCCC(=O)N2CCCC12 (configuration not stated)	-4.1%	.	-6.1%[135 µM]	-7.5%	-0.7%	29.9%
Oc1cc2c(cc1C(c1ccc(Br)cc1)N1CCCC1)OCO2 (configuration not stated)	1.5µM*	39.8µM*	1.58µM*	11.2µM*	7.94µM*	15.8µM*
O=C(c1c[nH]c2ncccc12)N1CCC(Cc2ccccc2)CC1	.	.	.	7.3%[176 µM]	.	.
CC1CN(CCCCOc2cccc(Oc3ccccc3)c2)CC(C)O1 (configuration not stated)	5.7%	35.5µM*	-125.0%[59 µM]	?	0.891µM*	?
C1=C(c2ccc(-c3ccccc3)cc2)Nc2ncnn2C1c1ccco1 (configuration not stated)	4.74µM*	-12.4%	31.6µM*	2.9%	-26.5%	24.1%
CC(=O)OC1C(=O)N(Cc2ccccc2)C1c1ccc(C)cc1 (configuration not stated)	26.7µM*	.	.	83.0%	?	8.5%
CC(C)c1ccccc1NC(=S)NC(=O)C1CCCCC1	-0.9%	.	.	15.8µM*	1.9%	35.9%
O=C(NCc1ccccc1CN1CCCCC1)c1ccccc1N1CCCC1=O	3.9%	-2.9%	-10.9%[2.33 µM]	-17.8%	?	26.9%
COc1ccccc1C(C)N(C)C(=O)c1cccc(CCC(C)(C)O)c1 (configuration not stated)	.	.	.	45.5%	.	.
CCC(C)NC(=O)C1=CCN(S(=O)(=O)c2ccc(C)cc2)CC1 (configuration not stated)	-28.2%	-0.1%	50.1µM*	1.5%	-11.6%	5.6%
Cc1cccc(NC(=O)c2ccc(N3CCOCC3)c([N+](=O)[O-])c2)n1	-4.1%	?	20.1%[59 µM]	3.2%	?	-17.5%
O=C(O)c1ccc(N/N=C/C(Br)=C/c2ccccc2)cc1	?	-34.4%	50.1µM*	39.8µM*	?	-3.4%
O=C(N/N=C/c1ccoc1)c1ccccc1O	-7.2%	?	-5.4%	-2.1%	-18.8%	3.1%
Cc1ccc2c(c1)c1c3n2CCCN(Cc2ccccc2)C3CCC1 (configuration not stated)	-7.4%	10µM*	12.6µM*	5.1%	?	?
CC(C)CC(NC(=O)C1CCCCC1)C(=O)NC(C)c1ccccc1 (configuration not stated)	-3.4%	-12.2%	-31.6%	6.6%	-14.2%	11.4%
COc1cc(C2Nc3ccccc3C(=O)N2Cc2ccccc2)ccc1OCc1ccccc1 (configuration not stated)	.	.	.	.	-25.4%[57.1 µM]	1.5%[57 µM]
Cc1cccc(/C=N/NC(=O)c2c(-c3ccccc3)noc2C)c1O	-2.5%	25.1µM*	.	?	?	41.8%
Cc1nnc(NC(=O)CSc2nc3[nH]ncc3c(=O)[nH]2)s1	-16.6%	-24.2%	35.5µM*	-4.8%	-7.4%	33.8%
CC(C)(C)C(=O)N1CCC2(COc3ncccc3[S+](=O)([O-])N2)C1 (configuration not stated)	.	.	.	1.7%[6.33 µM]	.	.
COc1ccccc1-c1nc(C#N)c(N2CCN(C)CC2)o1	.	.	.	-9.0%	.	.
CCn1c(CNC(=O)Cc2ccc(OC)cc2)n[nH]c1=S	10.0%	-22.4%	?	?	?	47.6%
CNC(=S)NNC(=O)COc1ccccc1C	-12.3%	-35.4%	31.6µM*	23.9%	20µM*	38.0%
NC[C@@H]1O[C@H](c2ccccc2)Cc2c1ccc(O)c2O	.	.	7.0%[59 µM]	?	.	.
O=C(NC(=S)N1CCN(Cc2ccccc2)CC1)c1ccco1	-4.6%	-28.0%	50.1µM*	-19.4%	-22.7%	6.0%
C/C(=N/NC(=O)CNC(=O)/C=C/c1ccco1)c1ccc(Cl)cc1	-27.3%	56.2µM*	-38.4%	-16.2%	-30.1%	21.5%
SMILES	PLK1 PBD inh	BAZ2B block	G9a block	ALOX12 inh	JMJD2A Tudor	HP1b chromo inh
Cc1ccc(-n2c(N)cc(=O)nc2SCC(=O)N2CCN(c3ccccc3)CC2)cc1	3.6%	?	.	-1.9%	-33.6%	2.3%
C=CCn1c(=O)c2c(nc(-c3ccc(S(=O)(=O)O)cc3)n2C)n(C)c1=O	-2.7%	.	11.9µM*	?	?	19.8%
COc1cc(C(=O)N/N=C(\c2ccccc2)c2ccccn2)cc(OC)c1OC	-12.3%	?	55.0%[59 µM]	1.6%	?	22.1%
CCC(CO)NCC#Cc1ccccc1 (configuration not stated)	-6.9%	-34.2%	56.2µM*	-3.8%	-17.2%	24.2%
COc1cc(Cl)cc2c1Sc1ccccc1/C2=C/CCN(C)C	-14.5%	44.7µM*	?	.	?	-17.8%
Cc1ccc(-n2nnnc2Sc2nnnn2-c2ccccc2)c(C)c1	.	.	.	11.5%	.	.
Cc1cnn(C(=S)NCC2CCCO2)c1 (configuration not stated)	-9.1%	-2.1%	31.6µM*	?	4.47µM*	47.2%
COc1cc(OC)c(NS(=O)(=O)c2cc(C(=O)N3CCCC(C)C3)ccc2C)cc1Cl (configuration not stated)	.	.	.	-26.6%	.	.
CC(=O)c1cccc(NC(=O)C2CCN(c3ncnc4c3nc3n4CCCCC3)CC2)c1	.	-19.9%	8.0%[59 µM]	-20.1%	-13.9%	6.6%
CCOC(=O)C[C@H]1c2ccccc2S(=O)(=O)N1Cc1cccc(C(F)(F)F)c1	-7.5%	.	.	-2.6%	13.8%	60.8%
CNC(=S)NNC(=O)COc1cccc(C)c1C	-4.0%	3.1%	7.94µM*	-0.4%	39.8µM*	10.3%
CC(NC(=O)C(C)(C)C)C(=O)N1CCN(c2ccccn2)CC1 (configuration not stated)	.	.	.	32.4%	.	.
CC1CCC(NC(=O)c2cc3ccccc3c(Cl)n2)CC1 (configuration not stated)	.	.	.	39.8µM*	.	.
Cc1ccc(C(=O)Nc2ccc(Br)cc2)cc1S(=O)(=O)Nc1ccccn1	-3.6%	-35.7%	79.4µM*	-26.9%	0.0%	30.5%
CCCCC(=O)OC1=C(C(C)=O)N(Cc2ccccc2)S(=O)(=O)c2ccccc21	.	?	?	-0.3%	79.4µM*	15.0%
C=CCOc1cccc(C2/C(=C(/O)c3ccc4c(c3)CC(C)O4)C(=O)C(=O)N2CCN2CCOCC2)c1 (configuration not stated)	-17.3%	-21.9%[57.1 µM]	50.1µM*	-2.7%	-11.7%	10.5%
COC(=O)[C@H](C)NC(=O)c1cc2c(cn1)[nH]c1ccccc12	1.34µM*	?	1.41µM*	?	39.8µM*	?
Cc1ccc2cc(CCl)c(Cl)nc2c1	-18.1%	?	-27.6%[12.7 µM]	-8.6%	4.3%	35.9%
O=C(Nc1ccc(S(=O)(=O)N2CCCC2)cc1)C1CC(=O)N(c2ccccc2)C1 (configuration not stated)	?	-10.2%	-48.0%	2.0%	?	?
CCC(C)Nc1nc(-c2ccc3c(c2)NC(=O)CO3)cs1 (configuration not stated)	29.9µM*	?	50.1µM*	?	?	-0.9%
Cc1ccc(NC(=O)C2CCCC2)c(Br)c1	-17.6%	.	.	0.0%	6.8%	5.2%
Cc1cc(C)nc(NC(=O)C2c3ccccc3Oc3ccccc32)n1	-2.6%	-1.5%	50.1µM*	-8.3%	-1.3%	52.1%
Cc1ccc(OCC(=O)Nc2ccc(N3CCN(S(C)(=O)=O)CC3)cc2)c(C)c1	5.2%	-32.9%	13.5%	2.2%	-9.2%	35.8%

Screening results deposited in PubChem BioAssay by National Center for Advancing Translational Sciences (NCATS).
